Test results published in PubChem BioAssay AID588719 (Southern Research Specialized Biocontainment Screening …, 2011).
Out of some 1,500 compounds screened, about 920 (61%) were called active. The set was probably picked from earlier hits. The list shows a part of the results. Measured potencies and affinities stand elsewhere. Values without a mark were called inactive. How the calls were made is not given here.

assay: Vero 76 cell cytotoxicity, dose response, cytotoxicity control for VEEV inhibitor project (AID 588719); details: Vero 76 cells viability, cytotoxicity counter-screen; series mostly up to 25 µM; viability: at the top concentration

SMILES	viability [%]
COC(=O)c1cc(Cl)c(NC(=O)c2ccc(C(C)(C)C)cc2)cc1OC	70.6
COc1cc(NC(=S)N(C)C)c(OC)cc1Cl	103
CCc1ccc(-c2cc3c(=O)n(CC(=O)NCCCN4CCN(CC)CC4)nc(C)n3n2)cc1	83.6
NC(=O)C1=C[C@H](C2CCCCC2)C[C@H](OCc2ccc(CO)cc2)O1	96
O=C(NC1CC1)C1=C[C@@H](C2CCCCC2)C[C@@H](OCc2ccc(CO)cc2)O1	84.6
Cc1cccc(NC(=O)C(C)Sc2nc3ccccc3c(=O)n2CCCN2CCOCC2)c1 (stereo unspecified)	77.5
CC(=O)C1C2c3ccccc3OC1(C)N=c1s/c(=C/c3cn(C)nc3C)c(=O)n12 (stereo unspecified)	86.7
O=C(NC1CCN(Cc2ccccc2)CC1)c1ccc(Oc2cc(Cl)cc(Cl)c2)o1	102
c1ccc(COC(CN2CCCCCC2)CN2CCCCCC2)cc1	70.4
O=C(c1ccc(-c2ccccc2)c(F)c1)C1CCCN(CCO)C1 (stereo unspecified)	82.1
COc1cc2c(cc1OC)C13CCN4CC5=CCOC(CC(=O)O)C(C5CC41)C3N2 (stereo unspecified)	93
Cc1c(-c2ccc(OCc3ccccc3)cc2)nc2ccccc2c1C(=O)O	107
C[C@@H]1CN([C@H](C)CO)C(=O)CCCn2nncc2CO[C@@H]1CN(C)C(=O)Nc1ccc(N2CCCCC2)cc1	96.2
CC(C)CN(C(=O)COC(=O)/C=C/c1ccc(Cl)c(Cl)c1)c1c(N)n(Cc2ccccc2)c(=O)[nH]c1=O	74.3
COc1cccc(/C=C/c2n[nH]c(=O)c(C#N)c2C)c1	70.6
O=C1C2C3C=CC(C4CC34)C2C(=O)N1CCCCN1CCN(c2ccc(F)cc2)CC1 (stereo unspecified)	72.1
Cc1ccc(NC(=O)c2ccc(CN3CCN(C)CC3)cc2)cc1Nc1nccc(-c2cccnc2)n1	72
COc1ccc(-c2cc(-c3ccc(F)cc3)nc(N3CCN(C)CC3)n2)cc1	84.9
COCC(C)n1c(SCc2cc(=O)n3cc(C)ccc3n2)nc2ccccc2c1=O (stereo unspecified)	81.7
Cc1ccc2oc(=O)c3cnn(CC(=O)Nc4ccccc4N4CCN(C)CC4)c3c2c1	82.2
COc1cc(NC(=O)c2ccc(-c3cccc([N+](=O)[O-])c3)o2)ccc1NC(=O)C(C)C	82.7

SMILES	viability [%]
CC(=O)c1cccc(NC(=O)/C=C/c2ccc([N+](=O)[O-])s2)c1	88
Cc1cccc(NC(=O)CSc2nc3ccccc3nc2N2CCCC2)c1	74.6
COc1ccc(C(Nc2cccc([N+](=O)[O-])c2)P(=O)(OC(C)C)OC(C)C)cc1 (stereo unspecified)	93.5
O=C1c2cccc3cc([N+](=O)[O-])cc(c23)C(=O)N1c1ccccc1O	81.5
CCCNC(=O)N1CCN(c2nc(C(C)C)c3c(c2C#N)CC(C)(C)OC3)CC1	76
Cc1ccccc1NC(=S)/C(=C(\[O-])c1ccc(C)c([N+](=O)[O-])c1)[n+]1ccccc1	97.6
O=C(Nc1ccccc1)c1cccc(Cn2cc(C(F)(F)F)ccc2=O)c1	80.6
Cc1cc(C(=O)NC2CCCc3c2cnn3-c2cccc(C)c2C)no1 (stereo unspecified)	64.3
CCOC(=O)C1C(=O)C(=O)N(C2CCCCC2)C1C(=O)OCC (stereo unspecified)	99.2
C/C(N)=C(/C#N)C(=O)COC(=O)c1cc(C)n(-c2ccc(F)cc2)c1C	76.3
CCCn1c(SCC(=O)N(C)C2CCS(=O)(=O)C2)nc2sc3c(c2c1=O)CCC3 (stereo unspecified)	73.6
Cc1cccc(C)c1OCC(=O)N(Cc1cccs1)C1CCS(=O)(=O)C1 (stereo unspecified)	88
CN(C(=O)CCN1C(=O)/C(=C/c2ccccc2F)SC1=S)C1CCS(=O)(=O)C1 (stereo unspecified)	97.8
O=C(Cn1c(=O)sc2ccccc21)Nc1nc2c(s1)CCCC2	97.1
NC(=O)CC(NC(=O)Cc1ccc(Br)cc1)c1ccc(N2CCC(Cc3ccccc3)CC2)c([N+](=O)[O-])c1 (stereo unspecified)	75.1
CCCCCCCCCC(=O)N[C@@H]1c2cc(OC)c(OC)cc2C[C@H]1OCc1ccccc1	81.8
COc1ccccc1C(CNC(=O)CNC(=O)c1ccc(Cl)c(Cl)c1)N1CCCC1 (stereo unspecified)	89
COc1ccc(/C=N/NC(=O)c2cc[n+]([O-])cc2)cc1OC	94.5
CCCn1nc(NC(=O)c2cccs2)c2cc3cccc(C)c3nc21	83
CN(C)CCCN(C(=O)c1cc(-c2cccs2)nc2ccccc12)c1nc2ccc(F)cc2s1	81
C/C(=N/OCO/N=C(/C)c1ccc(F)cc1)c1ccc(F)cc1	81.7

SMILES	viability [%]
C/C(=N\NC(=O)c1ccc(N/N=C(\C)c2ccc(O)cc2)cc1)c1ccc(O)cc1	86
Cc1ccc(S(=O)(=O)C2(C(=O)NCc3ccccc3Cl)CC2)cc1	86
Cc1ccccc1NC(=NCCCN1CC1)Nc1ccccc1C	82.8
Cc1ccccc1CN(C)C(C)C(=O)Nc1ccccc1F (stereo unspecified)	92.6
O=C1C2CCCN2C(c2cccs2)N1c1ccc(Cl)cc1 (stereo unspecified)	86.3
C[C@@H]1CN([C@H](C)CO)C(=O)CCCn2nncc2CO[C@H]1CN(C)C(=O)C1CC1	102
CC(C)[N+]1=C2C=CC=CC=C2SC12C([N+](=O)[O-])=CC(=[N+]([O-])[O-])C=C2[N+](=O)[O-] (stereo unspecified)	84.7
O=C(Nc1csc([N+](=O)[O-])c1)Nc1ccccc1Cl	82.5
Cc1ccc(CS(=O)Cc2ccc(C(=O)N3CCN(c4cccc(C)c4C)CC3)o2)cc1 (stereo unspecified)	97.3
CCC(=O)N1CCN(c2ccc(Cl)cc2NC(=O)c2cccc([N+](=O)[O-])c2)CC1	99.8
COc1ccc(Cl)cc1C=CC=Nc1ccc(S(N)(=O)=O)cc1	73.1
N#Cc1cccc(NC(=O)CSc2n[nH]c(=O)[nH]c2=O)c1	90.3
Cc1ccc(CN2CCCC(C(=O)c3ccc4c(c3)OCO4)C2)cc1C (stereo unspecified)	87.6
COc1ccc(N2CCCC2)c(NC(=O)c2ccc([N+](=O)[O-])o2)c1	97.5
O=[N+]([O-])c1cccc(/C([O-])=C(/C(=S)Nc2cccc3ccccc23)[n+]2ccccc2)c1	103
O=[N+]([O-])c1cccc(C([O-])=C(C(=S)Nc2cccc3ccccc23)[n+]2ccccc2)c1	93
Cc1nc(N)[nH]c(=O)c1CCCNc1ccc([N+](=O)[O-])cc1	90.7
C=CCNCCCCOc1ccc(OCc2ccccc2)cc1	92.5
CCn1c(=O)c([N+](=O)[O-])c(NCc2ccc3c(c2)OCO3)c2ccccc21	86
Cc1ccc(Nc2nc(=O)c3cccnc3s2)c(Br)c1	98.6
CCN1C/C(=C\c2cc(OC)c(OC)c(OC)c2)C2=NN(c3ccccc3)C(c3cc(OC)c(OC)c(OC)c3)C2C1 (stereo unspecified)	86.3

SMILES	viability [%]
CC(C)CN1C(=O)/C(=C(/C#N)C(=O)NC2CCCCC2)c2ccccc21	85.1
Cc1ccc(SCCC(=O)Nc2nccs2)cc1	96.8
COc1ccc(C(=O)NC2CCCc3c2cnn3-c2cccc(C)c2C)o1 (stereo unspecified)	74.2
Cn1c(CCN2CCCCC2)nc2cc(NC(=O)COc3ccc([N+](=O)[O-])cc3)ccc21	87.6
COc1ccc(Cl)cc1S(=O)(=O)N1CCN(C(=O)c2n[nH]c(=O)c3ccccc23)CC1	86.1
O=c1oc(C2(O)CCCCC2)cc2ccc(-c3ccc4[nH]ccc4c3)cc12	57
O=C(C=Cc1cccc(Cl)c1)c1ccccc1	94.6
Cc1cc(NC(=O)C(C)SCC(=O)N(Cc2ccccc2)c2ccccc2)no1 (stereo unspecified)	80.7
Cc1cc(NC(=O)COC(=O)c2cc(S(=O)(=O)N(C)c3ccccc3)ccc2Cl)no1	92.1
O=C(O)c1cc(-c2ccc3ccccc3c2)nc2ccc(F)cc12	94.6
Cc1nc(N)ncc1Sc1ccccc1	85.3
O=C(CSc1nc2ccc(Cl)cc2[nH]1)c1cccs1	82
O=C(/C=C/c1ccnc2ccccc12)c1cccs1	94.5
COc1cccc(N2CCN(c3ccc(S(=O)(=O)N4CCN(C)CC4)cc3[N+](=O)[O-])CC2)c1	71
CN1CCN(c2ccc(CNS(=O)(=O)c3ccccc3)cc2)CC1	91.8
COc1ccc(N2CCN(CCCn3c(=S)[nH]c4ncccc4c3=O)CC2)cc1	86.2
C#CCSc1nc(=O)c2cccnc2n1-c1ccc(C)cc1	102
CCN(CC)CC(=O)Nc1ccc(/C(C)=N/NC2=NCCN2)cc1	87.9
